# Assay results: the supplement of paper PMC10037445
# In all, about 2,900 compounds were measured (“NF-kB SEAP reporter activity, fold change vs agonist alone”: median about 0.99, highest 2% from about 2.6 on). The sample as a whole holds a higher share of the highest values than the screen did.
# How the values were obtained:
# [1] = tested on: RAW-Dual; test: NF-kB SEAP reporter activity, fold change vs agonist alone; cytotoxicity flag (confluency mask): not cytotoxic; higher = enhanced NF-kB activity
# Summary of the method: (§1)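 RAW-Dual macrophages (50,000 cells/well in DMEM, 384-well plates) received 50 nL of library stock by pin tool, then a PRR agonist 1 h later, and were kept at 37 °C, 5% CO2. After 20 hours, supernatant was read for IRF by QuantiLuc luminescence and for NF-κB by QuantiBlue absorbance at 620 nm. Reporter activity is fold change over agonist-alone wells. Cytotoxic wells had IncuCyte confluency below 70% of agonist controls in both mask sets.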
# [2] = tested on: RAW-Dual; test: NF-kB SEAP reporter activity, fold change vs agonist alone; higher = enhanced NF-kB activity; details: library stock concentration (final ~1000-fold dilution): 10 mM
# Summary of the method: as §1
# [3] = tested on: RAW-Dual; test: NF-kB SEAP reporter activity, fold change vs agonist alone; cytotoxicity flag (confluency mask): cytotoxic (confluency <70% of control); higher = enhanced NF-kB activity
# Summary of the method: as §1
# [4] = agonist: ODN 1826 (TLR9) 0.5 ug/mL
# [5] = agonist: Pam2CSK4 (TLR2/6) 0.1 ug/mL
# [6] = agonist: Pam3CSK4 (TLR2/1) 0.1 ug/mL
# [7] = cytotoxicity flag (confluency mask): not cytotoxic, agonist: MPLA (TLR4) […]
# [8] = cytotoxicity flag (confluency mask): not cytotoxic, agonist: Imiquimod (TLR7) […]
# [9] = cytotoxicity flag (confluency mask): cytotoxic (confluency <70% of control), agonist: Imiquimod (TLR7) […]
# [10] = cytotoxicity flag (confluency mask): cytotoxic (confluency <70% of control), agonist: MPLA (TLR4) […]
smiles,measurement,setting,value
COc1ccc(CNC(=O)Nc2ncc([N+](=O)[O-])s2)cc1 (library stock concentration (final ~1000-fold dilution): 10 mM),NF-kB SEAP reporter activity,[1]; agonist: LPS (TLR4) 0.1 ug/mL,2.74
same,NF-kB SEAP reporter activity,[1]; [4],1.64
same,NF-kB SEAP reporter activity,[1]; [5],0.864
same,NF-kB SEAP reporter activity,[1]; [6],1.32
O=C(Nc1ncc([N+](=O)[O-])s1)c1ccccc1O,NF-kB SEAP reporter activity,[2]; [7],0.945
COc1ccc(S(=O)(=O)NCc2ccc(C(=O)NCCc3ccc(Cl)cn3)cc2)cc1 (library stock concentration (final ~1000-fold dilution): 10 mM),NF-kB SEAP reporter activity,[1]; agonist: LPS (TLR4) 0.1 ug/mL,1.36
same,NF-kB SEAP reporter activity,[1]; [4],1.15
same,NF-kB SEAP reporter activity,[1]; [5],0.849
same,NF-kB SEAP reporter activity,[1]; [6],1.49
COCCOc1cnc2ccn(C(C)c3nnc4c(F)cc(-c5cnn(C)c5)cn34)c(=O)c2c1 (stereo unspecified),NF-kB SEAP reporter activity,[2]; [8],1.01
same,NF-kB SEAP reporter activity,[2]; [7],1.01
COCCOc1cnc2ccn(C(C)c3nnc4c(F)cc(-c5cnn(C)c5)cn34)c(=O)c2c1 (stereo unspecified) (library stock concentration (final ~1000-fold dilution): 10 mM),NF-kB SEAP reporter activity,[1]; agonist: LPS (TLR4) 0.1 ug/mL,1.54
same,NF-kB SEAP reporter activity,[1]; [4],1.11
same,NF-kB SEAP reporter activity,[1]; [5],1.11
same,NF-kB SEAP reporter activity,[1]; [6],1.13
CCCCCCCCCCCCCCCC(=O)OCC(O)C1OC(O)=C(O)C1=O (stereo unspecified) (library stock concentration (final ~1000-fold dilution): 10 mM),NF-kB SEAP reporter activity,[1]; agonist: LPS (TLR4) 0.1 ug/mL,1.15
same,NF-kB SEAP reporter activity,[1]; [4],0.825
same,NF-kB SEAP reporter activity,[1]; [5],0.949
same,NF-kB SEAP reporter activity,[1]; [6],0.67
CCCCCCCCCCCCCCCC(=O)OCC(O)C1OC(O)=C(O)C1=O (stereo unspecified),NF-kB SEAP reporter activity,[2]; [8],0.898
same,NF-kB SEAP reporter activity,[2]; [7],1.01
Cc1c[nH]c(-c2cnc(NCCNc3ccc(C#N)cn3)nc2-c2ccc(Cl)cc2Cl)n1 (library stock concentration (final ~1000-fold dilution): 10 mM),NF-kB SEAP reporter activity,[1]; agonist: LPS (TLR4) 0.1 ug/mL,3.08
same,NF-kB SEAP reporter activity,[1]; [4],2.65
same,NF-kB SEAP reporter activity,[1]; [5],2.12
same,NF-kB SEAP reporter activity,[1]; [6],2.9
Cc1c[nH]c(-c2cnc(NCCNc3ccc(C#N)cn3)nc2-c2ccc(Cl)cc2Cl)n1.Cl,NF-kB SEAP reporter activity,[2]; [8],2.27
same,NF-kB SEAP reporter activity,[2]; [7],2.2
Cc1c[nH]c(-c2cnc(NCCNc3ccc(C#N)cn3)nc2-c2ccc(Cl)cc2Cl)n1,NF-kB SEAP reporter activity,[2]; [8],2.12
same,NF-kB SEAP reporter activity,[2]; [7],2.19
Cc1c[nH]c(-c2cnc(NCCNc3ccc(C#N)cn3)nc2-c2ccc(Cl)cc2Cl)n1.Cl (library stock concentration (final ~1000-fold dilution): 10 mM),NF-kB SEAP reporter activity,[1]; agonist: LPS (TLR4) 0.1 ug/mL,2.97
same,NF-kB SEAP reporter activity,[1]; [4],2.78
same,NF-kB SEAP reporter activity,[1]; [5],1.84
same,NF-kB SEAP reporter activity,[1]; [6],3.48
CCOC(=O)Nc1ccc(NCc2ccc(F)cc2)nc1N.O=C(O)/C=C/C(=O)O,NF-kB SEAP reporter activity,[2]; [8],0.871
same,NF-kB SEAP reporter activity,[2]; [7],1.23
CCOC(=O)Nc1ccc(NCc2ccc(F)cc2)nc1N.O=C(O)/C=C/C(=O)O (library stock concentration (final ~1000-fold dilution): 10 mM),NF-kB SEAP reporter activity,[1]; agonist: LPS (TLR4) 0.1 ug/mL,1.03
same,NF-kB SEAP reporter activity,[1]; [4],1.1
same,NF-kB SEAP reporter activity,[1]; [5],0.993
same,NF-kB SEAP reporter activity,[1]; [6],1.01
CC(C)CN(CC(O)C(Cc1ccccc1)NC(=O)OC1COC2OCCC12)S(=O)(=O)c1ccc(N)cc1.CCO (stereo unspecified) (library stock concentration (final ~1000-fold dilution): 10 mM),NF-kB SEAP reporter activity,[1]; agonist: LPS (TLR4) 0.1 ug/mL,1.78
same,NF-kB SEAP reporter activity,[1]; [4],1.57
same,NF-kB SEAP reporter activity,[1]; [5],1.42
same,NF-kB SEAP reporter activity,[1]; [6],1.43
CC(C)CN(CC(O)C(Cc1ccccc1)NC(=O)OC1COC2OCCC12)S(=O)(=O)c1ccc(N)cc1.CCO (stereo unspecified),NF-kB SEAP reporter activity,[2]; [8],1.42
same,NF-kB SEAP reporter activity,[2]; [7],1.49
COc1ccc(Cn2c3ncnc4c(ncn4Cc4ccc(OC)cc4)c-3nc2=O)cc1 (library stock concentration (final ~1000-fold dilution): 10 mM),NF-kB SEAP reporter activity,[1]; agonist: LPS (TLR4) 0.1 ug/mL,1.73
same,NF-kB SEAP reporter activity,[1]; [4],1.45
same,NF-kB SEAP reporter activity,[1]; [5],0.409
same,NF-kB SEAP reporter activity,[1]; [6],0.8
COc1ccc(Cn2c3ncnc4c(ncn4Cc4ccc(OC)cc4)c-3nc2=O)cc1,NF-kB SEAP reporter activity,[2]; [8],1.43
same,NF-kB SEAP reporter activity,[2]; [7],2.08
CC(=O)c1ccc2c(c1)c1cc(C(C)=O)ccc1n2CCNC(C)C (library stock concentration (final ~1000-fold dilution): 10 mM),NF-kB SEAP reporter activity,[3]; agonist: LPS (TLR4) 0.1 ug/mL,0.301
same,NF-kB SEAP reporter activity,[3]; [4],0.193
same,NF-kB SEAP reporter activity,[3]; [5],0.0764
same,NF-kB SEAP reporter activity,[3]; [6],0.183
CC(=O)c1ccc2c(c1)c1cc(C(C)=O)ccc1n2CCNC(C)C,NF-kB SEAP reporter activity,[2]; [9],0.147
same,NF-kB SEAP reporter activity,[2]; [10],0.242
COc1cc(F)ccc1-c1ncnc(Nc2cccc(CS(C)(=N)=O)c2)n1 (stereo unspecified) (library stock concentration (final ~1000-fold dilution): 10 mM),NF-kB SEAP reporter activity,[3]; agonist: LPS (TLR4) 0.1 ug/mL,0.786
same,NF-kB SEAP reporter activity,[3]; [4],1.4
same,NF-kB SEAP reporter activity,[3]; [5],0.277
same,NF-kB SEAP reporter activity,[3]; [6],0.421
COc1ccccc1-c1cc(Nc2cccc(CS(N)(=O)=O)c2)ncn1 (library stock concentration (final ~1000-fold dilution): 10 mM),NF-kB SEAP reporter activity,[1]; agonist: LPS (TLR4) 0.1 ug/mL,2.67
same,NF-kB SEAP reporter activity,[1]; [4],2.18
same,NF-kB SEAP reporter activity,[1]; [5],0.783
same,NF-kB SEAP reporter activity,[1]; [6],1.55
NC(=O)c1cccc(-c2cc(Nc3ccc(OC(F)(F)F)cc3)ncn2)c1 (library stock concentration (final ~1000-fold dilution): 10 mM),NF-kB SEAP reporter activity,[1]; agonist: LPS (TLR4) 0.1 ug/mL,1.21
same,NF-kB SEAP reporter activity,[1]; [4],0.672
same,NF-kB SEAP reporter activity,[1]; [5],0.944
same,NF-kB SEAP reporter activity,[1]; [6],0.869
COc1cc(F)ccc1-c1ncnc(Nc2cccc(CS(C)(=N)=O)c2)n1 (stereo unspecified),NF-kB SEAP reporter activity,[2]; [9],1.26
same,NF-kB SEAP reporter activity,[2]; [10],1.31
NC(=O)c1cccc(-c2cc(Nc3ccc(OC(F)(F)F)cc3)ncn2)c1,NF-kB SEAP reporter activity,[2]; [8],1.24
same,NF-kB SEAP reporter activity,[2]; [7],1.11
COc1ccccc1-c1cc(Nc2cccc(CS(N)(=O)=O)c2)ncn1,NF-kB SEAP reporter activity,[2]; [8],1.45
same,NF-kB SEAP reporter activity,[2]; [7],2.59
CCOc1cc(=O)[nH]cc1-c1ccc(CC(=O)Nc2cc(C(C)(C)C(F)(F)F)on2)c(F)c1 (library stock concentration (final ~1000-fold dilution): 10 mM),NF-kB SEAP reporter activity,[1]; agonist: LPS (TLR4) 0.1 ug/mL,0.538
same,NF-kB SEAP reporter activity,[1]; [4],0.276
same,NF-kB SEAP reporter activity,[1]; [5],0.163
same,NF-kB SEAP reporter activity,[1]; [6],0.188
CCOc1cc(=O)[nH]cc1-c1ccc(CC(=O)Nc2cc(C(C)(C)C(F)(F)F)on2)c(F)c1,NF-kB SEAP reporter activity,[2]; [8],0.281
same,NF-kB SEAP reporter activity,[2]; [7],0.545
